The subject of test [1] is Human papillomavirus type 1a protein E7 (residues 44-93). In words: small molecules binding HPV E7 44-93 – biochemical, small-molecule microarray, residues 44-93, 635 nm fluorescence, primary screen (AID 1108).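 Note: E7 fragment applied at 1 µg/mL in TBST for 1 h at 4 C; score combines spot fluorescence with its signal to noise ratio.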 Conditions: fluorescence 635 nm, higher = more signal.
Test [2] is described as follows: hepatitis C replication reporter changes, two-sided – Huh7 cells, luciferase reporter, HCV replication inhibitor project, primary screen (AID 1109).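 Note: huh7 hepatoma cells harbouring a luciferase neomycin HCV replicon reporter; luciferase luminescence as measure of HCV replicon replication; test concentration not given here.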 The following applies: Huh7 HCV replicon luciferase reporter, 48 h; higher = more signal. (A reporter such as luciferase makes a cellular process visible.)
In test [3] the target is Left-right determination factor 2 (Homo sapiens) (UniProt O00292). The test can be described thus: small molecules binding LEFTY2 protein – biochemical, small-molecule microarray, 635 nm fluorescence scan, primary screen (AID 1110). Conditions: higher = more signal.
Test [4] has as its target Calmodulin-1 (Homo sapiens) (UniProt P0DP23). In words: small molecules binding calmodulin-1 with EGTA – biochemical, small-molecule microarray, Cy5-labelled CALM1, profiling panel (AID 1111).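 Note: labelled calmodulin applied in Tris saline Tween buffer holding calcium plus EGTA and DTT.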 Conditions: Cy5-CALM1 binding fluorescence, higher = more signal.
Test [5] has the same target. The test can be described thus: small molecules binding Ca-loaded calmodulin-1 – biochemical, small-molecule microarray, Cy5-labelled CALM1, plus calcium, artefact control for SMM control-protein annotation, profiling panel (AID 1112).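 Note: score merges spot fluorescence with signal to noise from triplicate slides.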 The following applies: Cy5-CALM1 binding fluorescence, higher = more signal.
Test [6] can be described thus: probe aWnt5a binding to arrayed compounds – biochemical, biotinylated probe, 635/667 nm fluorescence, primary screen (AID 1113).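 Note: score merges 667 nm fluorescence intensity with signal-to-noise per printed feature.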 The following applies: small-molecule microarray, higher = more signal.
A short description of test [7]: probe aShh binding to arrayed compounds – biochemical, biotinylated probe, 635/667 nm fluorescence, primary screen (AID 1114).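 Note: probe is biotin-labelled aShh protein from a stem cell growth factor screen; measures binding of labelled protein to compounds printed on the slide; score merges feature fluorescence at 667 nm with signal-to-noise.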 Conditions: small-molecule microarray, higher = more signal.
Test [8] in a line: probe aNog binding to arrayed compounds – biochemical, biotinylated probe, 635/667 nm fluorescence, primary screen (AID 1115).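 Note: probe is biotinylated aNog protein used at 0.15 µg/mL for 1 h at 4 C; z-score combines 667 nm fluorescence of each spot with its signal to noise.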 Conditions: small-molecule microarray, higher = more signal.
In test [9] the target is Torsin-1A-interacting protein 1 (Homo sapiens) (UniProt Q5JTV8). In words: compound microarray binding of lysate hLAP1 – cell lysate, small-molecule microarray, COS7 lysate, 635/667 nm fluorescence, primary screen (AID 1116). Conditions: 635 nm fluorescence, higher = more signal.
The target of test [10] is Alpha-bungarotoxin (Bungarus multicinctus) (UniProt P60615). In words: compounds binding labelled alpha-BTX control protein – biochemical, small-molecule microarray, Alexa647 label, 635/667 nm fluorescence, artefact control for SMM control protein annotation, profiling panel (AID 1117). The following applies: alpha-BTX-A647 binding fluorescence, higher = more signal.
In test [11] the target is Albumin (Bos taurus) (UniProt P02769). In words: compounds binding labelled BSA control protein – biochemical, small-molecule microarray, Alexa647 label, 635/667 nm fluorescence, artefact control for SMM control protein annotation, profiling panel (AID 1118).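 Note: score merges 667 nm emission intensity and signal-to-noise per printed compound spot.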 Conditions: BSA-A647 binding, fluorescence 635 nm, higher = more signal.
Test [12] in a line: probe aXIP binding to arrayed compounds – biochemical, NeuroSMM set, 635/667 nm fluorescence, primary screen (AID 1119).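 Note: probe is the protein aXip251-270 applied at 1 µg/mL to compound-printed slides; binding of probe to printed compounds measured as 667 nm fluorescence plus signal to noise.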 Conditions: small-molecule microarray, higher = more signal, called active from +8 up or from −8 down.
Test [13] is described as follows: probe aNOTCH3 binding on compound microarray – biochemical, small-molecule microarray, 635/667 nm fluorescence, primary screen (AID 1120).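 Note: probe is a biotin-tagged antibody raised against NOTCH3 rather than NOTCH3 protein; score merges spot fluorescence near 667 nm with spot signal to noise.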 The following applies: higher = more signal.
Test [14] can be described thus: probe aNOTCH2 binding on compound microarray – biochemical, small-molecule microarray, 635/667 nm fluorescence, primary screen (AID 1121).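 Note: score merges feature fluorescence read at 667 nm with its signal to noise.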 Conditions: higher = more signal.
Test [15] has as its target Carbonic anhydrase 2 (Homo sapiens) (UniProt P00918). In words: compounds binding carbonic anhydrase 2 – biochemical, small-molecule microarray, Alexa647-labelled CAII, profiling panel (AID 1122). The following applies: CAII-A647 binding fluorescence, higher = more signal.
The nature of test [16]: COS7 lysate on small-molecule microarray, probe aHis, 635 nm (AID 1123).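 Note: z-score combines 667nm fluorescence intensity with signal-to-noise per printed compound spot.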 Conditions: COS7 cell lysate, fluorescence, higher = more signal.
The nature of test [17]: probe aLAP1 signal on lysate-treated microarray – cell lysate, small-molecule microarray, COS7 lysate, primary screen (AID 1124).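 Note: lysate comes from COS7 cells expressing LAP1 and is applied at 0.3 µg/mL; score merges spot fluorescence near 667 nm with signal-to-noise over triplicate slides.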 The following applies: probe aLAP1, fluorescence, higher = more signal.
Test [18] deals with Sam68 (KHDRBS1). In words: compounds binding KHDRBS1 protein – biochemical, small-molecule microarray, 635 nm fluorescence, primary screen (AID 1125).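 Note: score merges 667 nm channel intensity with signal to noise over triplicate slides.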 Conditions: higher = more signal.
In test [19] the test system is Chordin-like protein 2 (CHRDL2). In words: compounds binding chordin-like 2 – biochemical, small-molecule microarray, 635 nm fluorescence, primary screen (AID 1126).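 Note: printed compound slides probed with Chrdl2 protein at 4 µg/mL for 1 h at 4 C; score merges 667 nm emission intensity with signal to noise over three replicate slides.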 The following applies: fluorescence 635 nm, higher = more signal.
Test [20] has as its target Concanavalin-A (Canavalia ensiformis) (UniProt P02866). In words: compounds binding concanavalin A lectin – biochemical, small-molecule microarray, Alexa647 label, 635 nm, artefact control for SMM control protein annotation, primary screen (AID 1127).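 Note: z combines 667 nm emission intensity with signal-to-noise across three replicate slides.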 The following applies: ConA-A647 binding fluorescence, higher = more signal.

Several values for one entry are separate records, joined by “and”; a condition that tells them apart may be missing. Equal entries are not always repeated. Activity calls are given as the source filed them.

Torsin-1A-interacting protein 1 (Homo sapiens), sequence (Q5JTV8 whole entry, looked up): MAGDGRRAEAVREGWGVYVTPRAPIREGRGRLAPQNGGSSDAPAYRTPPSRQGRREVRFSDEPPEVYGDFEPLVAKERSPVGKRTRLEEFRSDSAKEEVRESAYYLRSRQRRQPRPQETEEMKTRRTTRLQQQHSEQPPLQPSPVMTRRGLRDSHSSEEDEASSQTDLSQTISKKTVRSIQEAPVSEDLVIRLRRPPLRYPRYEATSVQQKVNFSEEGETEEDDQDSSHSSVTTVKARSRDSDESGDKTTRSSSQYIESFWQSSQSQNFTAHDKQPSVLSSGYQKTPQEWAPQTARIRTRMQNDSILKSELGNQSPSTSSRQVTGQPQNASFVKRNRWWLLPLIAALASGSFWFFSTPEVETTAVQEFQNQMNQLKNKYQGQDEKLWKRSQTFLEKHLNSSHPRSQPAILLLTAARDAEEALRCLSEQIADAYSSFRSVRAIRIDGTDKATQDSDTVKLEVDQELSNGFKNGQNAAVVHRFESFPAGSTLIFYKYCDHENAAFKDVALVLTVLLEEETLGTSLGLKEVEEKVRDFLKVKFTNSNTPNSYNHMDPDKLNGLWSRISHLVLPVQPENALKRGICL
Albumin (Bos taurus), sequence (P02769 whole entry, looked up): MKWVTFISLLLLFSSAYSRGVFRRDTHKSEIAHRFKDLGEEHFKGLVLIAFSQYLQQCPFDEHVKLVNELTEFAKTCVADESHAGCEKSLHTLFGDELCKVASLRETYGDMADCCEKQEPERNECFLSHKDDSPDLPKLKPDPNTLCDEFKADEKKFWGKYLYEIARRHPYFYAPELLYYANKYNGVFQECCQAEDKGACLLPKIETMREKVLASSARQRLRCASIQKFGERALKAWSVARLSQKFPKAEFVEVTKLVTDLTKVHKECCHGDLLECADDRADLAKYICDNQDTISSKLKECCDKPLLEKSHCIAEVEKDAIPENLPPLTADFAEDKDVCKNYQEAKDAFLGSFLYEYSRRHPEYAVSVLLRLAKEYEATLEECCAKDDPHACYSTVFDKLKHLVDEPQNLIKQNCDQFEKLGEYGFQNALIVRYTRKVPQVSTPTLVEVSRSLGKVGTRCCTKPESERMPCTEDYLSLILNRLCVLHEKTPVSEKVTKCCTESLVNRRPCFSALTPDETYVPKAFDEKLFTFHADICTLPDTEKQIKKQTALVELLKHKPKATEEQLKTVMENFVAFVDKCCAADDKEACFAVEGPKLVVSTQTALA
Left-right determination factor 2 (Homo sapiens), sequence (O00292 whole entry, looked up): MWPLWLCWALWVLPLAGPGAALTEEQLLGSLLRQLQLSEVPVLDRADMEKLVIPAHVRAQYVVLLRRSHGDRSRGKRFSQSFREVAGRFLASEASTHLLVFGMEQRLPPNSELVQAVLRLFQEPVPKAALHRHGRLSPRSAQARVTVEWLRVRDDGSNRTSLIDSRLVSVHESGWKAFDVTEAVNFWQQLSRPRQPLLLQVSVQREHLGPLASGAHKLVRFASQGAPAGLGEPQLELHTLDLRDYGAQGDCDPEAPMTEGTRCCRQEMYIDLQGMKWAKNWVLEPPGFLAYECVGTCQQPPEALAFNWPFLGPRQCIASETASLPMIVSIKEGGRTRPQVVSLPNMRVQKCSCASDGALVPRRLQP
Concanavalin-A (Canavalia ensiformis), sequence (P02866 whole entry, looked up): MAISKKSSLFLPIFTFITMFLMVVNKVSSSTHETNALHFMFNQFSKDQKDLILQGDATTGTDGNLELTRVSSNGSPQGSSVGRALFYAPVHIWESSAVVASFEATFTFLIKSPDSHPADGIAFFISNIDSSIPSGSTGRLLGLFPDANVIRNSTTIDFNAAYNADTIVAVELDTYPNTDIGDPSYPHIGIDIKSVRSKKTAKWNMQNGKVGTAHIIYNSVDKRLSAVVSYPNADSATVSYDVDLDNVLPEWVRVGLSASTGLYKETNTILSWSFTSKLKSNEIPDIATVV
Alpha-bungarotoxin (Bungarus multicinctus), sequence (P60615 whole entry, looked up): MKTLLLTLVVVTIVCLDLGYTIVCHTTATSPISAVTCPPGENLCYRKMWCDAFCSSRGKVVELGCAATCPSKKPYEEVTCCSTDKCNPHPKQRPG

As to `C=CCN(Cc1ccccc1)C(=O)C1N(c2ccc(CCO)cc2)C(=O)C2C(C(=O)O)C3C=CC21O3` (stereo not given), the composite z-score in test [1] is -0.864 and -3.61; in test [3], -2.68 and -3.26; in test [4], -0.279 and -1.04; in test [5], 0.428 and -0.184; in test [6], -0.195 and -0.0792; in test [7], 0.149 and -0.0035. Besides, the composite z-score in test [8] is -0.152 and 0.784; in [9], -0.958 and -1.58; in test [10] it was -1.48 and 0.899; in [11] it was -1.88 and -0.419; in [13] it was -0.393 and -0.575; in test [14], -0.201 and 0.0434. Also, the composite z-score in test [15] is 0.942 and 0.937; in test [16], -0.361 and -0.701; in test [17], -0.418 and -0.931; in test [18], -1.15 and -1.08; in [19] it was -1.61 and -3.84; in [20], -1.82 and -1.97. In test [2], the z-score is 0.677 and 0.514. For the same molecule, the composite Z-score in [12] was -0.364 (inactive) and -0.371 (inactive).

Take `C[N+](C)(C)CCCCCCNC(=O)[C@H]1C[C@H]2C(=O)N[C@@H](CCCC[N+](C)(C)C)C(=O)N2[C@H]1c1ccc(O)cc1`: the composite z-score in test [1] was -0.113 and 0.0498; in test [3] it was 0.633 and -0.0601; in test [4], -0.616 and -0.416; in test [5], -0.452 and -1.03; in test [6], -0.13 and -0.14; in [7], -0.124 and 0.0326. Moreover, the composite z-score in [8] was 0.0637 and -0.303; in [9], -0.0201 and -0.413; in [10], 1.02 and -1.54; in [11] it was -1.56 and 0.119; in [13] it was -0.0359 and -0.0947; in test [14] it was -0.136 and -0.0651. The composite z-score in test [15] was 0.142 and 0.718; in test [16], 0.186 and 0.951; in [17], -0.149 and -0.179; in test [18] it was 0.0061 and 0.117; in test [19] it was 0.823 and 0.178; in test [20], -0.341 and -0.163. The z-score in [2] was -0.0901 and 0.0595. Besides, in test [12], the composite Z-score is -0.232 (inactive) and 0.577 (inactive).

For `C=CCN(Cc1ccccc1)C(=O)C(c1cccs1)N(C(=O)/C=C\C(=O)O)c1ccc(CCO)cc1` (stereo not given), the composite z-score is -0.325 and -0.505 in [1]; -2.74 and -3.22 in [3]; -0.729 and -1 in test [4]; 0.204 and -0.257 in test [5]; -0.243 and -0.252 in test [6]; -0.221 and -0.138 in test [7]. Moreover, the composite z-score in test [8] was -0.4 and -0.118; in test [9], -0.648 and -0.326; in test [10], -1.7 and -1.25; in test [11], -0.047 and 0.278; in test [13], -0.532 and -0.475; in [14], -0.213 and -0.2. The composite z-score in test [15] is 0.824 and 0.335; in [16], -0.577 and -0.107; in test [17], -0.0165 and -0.602; in test [18], -0.581 and -1.13; in test [19], -2.94 and -1.92; in [20], -0.772 and -0.564. Moreover, the z-score in [2] is 0.0048 and 0.875. The composite Z-score in [12] is -0.18 (inactive) and -0.296 (inactive).

`C[C@@H]1CC[C@@H](C(=O)O)N[C@H]1c1ccc(-c2ccco2)cc1`: the composite z-score is -1.68 in test [1]; 0.88 in test [3]; -0.547 in test [4]; -1.3 in test [5]; -0.096 in [6]; -0.299 in test [7]. The composite z-score is 0.0023 in test [8]; 0.195 in test [9]; 0.0848 in [10]; 0.0852 in [11]; 0.0458 in test [13]; -0.16 in [14]. Moreover, the composite z-score in [15] was 0.812; in [16] it was 0.01; in test [17], -0.103; in [18], 0.108; in [19], 1.1; in test [20] it was 0.529. The z-score in test [2] is -0.305. Moreover, the composite Z-score in [12] is -0.122 (inactive).

Source of the values: PubChem BioAssay.
